Experimental findings from PubChem BioAssay (EPA / NIEHS) are described below.

Calls of active or inactive are those of the source. Rule for the calls: active = hit-call score of the fitted dose curve at least 0.9, where 1 is the maximum; inactive = score below 0.9.

Assay [1] can be described thus: ATG_CRE_CIS: Attagene CIS-FACTORIAL HepG2 Assay for human cAMP Responsive Element (CRE) binding protein 3 (AID 2282926). The settings on record: HepG2 CRE cis-reporter, Attagene multiplexed mRNA; actives raise or lower the signal. The method in brief:
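We dosed HepG2 cells bearing multiple cis-promoter reporter units for 24 h and measured reporter mRNA by RT-PCR with capillary electrophoresis detection. Bidirectional concentration-response fitting used DMSO as negative control.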

Assay [2] concerns the target CCAAT/enhancer-binding protein beta (Homo sapiens) (UniProt P17676). Put plainly: ATG_C_EBP_CIS: Attagene CIS-FACTORIAL HepG2 Assay for human CCAAT/Enhancer Binding Protein (C/EBP) beta (AID 2282927). The settings on record: HepG2 Attagene cis-factorial transcription factor reporter; actives raise or lower the signal. An outline of the steps: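 Endogenous transcription factor activity in human liver HepG2 cells is inferred from induction of a CEBPB-linked reporter mRNA. Exposure lasts 24 h; activity is fitted in both directions relative to DMSO.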

Assay [3] in a line: ATG_CMV_CIS: Attagene CIS-FACTORIAL HepG2 Assay for human CMV (Internal Marker) (AID 2282928).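 Note: endpoint acts as a background internal control marker rather than a target.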 The settings on record: HepG2 CMV promoter reporter, transcription factor profiling; actives raise or lower the signal. An outline of the steps:
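After transient transfection of HepG2 with reporter transcription units driven by cis-regulatory promoters, cells receive test chemical for 24 h. Labeled reporter amplicons, digested with HpaI, are sized and quantified by capillary electrophoresis against DMSO.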

A short description of assay [4]: ATG_DR4_LXR_CIS: Attagene CIS-FACTORIAL HepG2 Assay for human Liver X Receptor (LXR), DR4 submotif (AID 2282929). The settings on record: HepG2 Attagene DR4 cis-reporter, mRNA transcription; actives raise or lower the signal. An outline of the steps: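 HepG2 cells were transiently transfected with multiple cis-regulated reporter units and dosed for 24 hours. The DR4 reporter mRNA was quantified by RT-PCR, 6-FAM labelling and capillary electrophoresis. Bidirectional fits used DMSO as baseline.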

Assay [5] concerns the target Aryl hydrocarbon receptor (Homo sapiens) (UniProt P35869). Put plainly: ATG_Ahr_CIS: Attagene CIS-FACTORIAL HepG2 Assay for human Aryl Hydrocarbon Receptor (Ahr) (AID 2282930). The note with it: HepG2 AhR cis-factorial reporter transcription; actives raise or lower the signal. The method in brief:
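Transient MRTU transfection of HepG2 → 24 h compound exposure → total RNA, oligo(dT) RT → PCR, 6-FAM extension, HpaI cut → CE fluorescence. DMSO = baseline; bidirectional curve fit.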

Assay [6] is described as follows: ATG_AP_1_CIS: Attagene CIS-FACTORIAL HepG2 Assay for human Activator Protein 1 (AP-1) (AID 2282931). The settings on record: HepG2 Attagene cis-factorial AP-1 reporter mRNA; actives raise or lower the signal. The method in brief:
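HepG2 cells transiently transfected with cis-element-driven reporter transcription units, dosed for 24 hours. Reporter mRNA measured by RT-PCR, 6-FAM labelling, HpaI digestion and capillary electrophoresis. Bidirectional fitting against DMSO baseline.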

The nature of assay [7]: ATG_AP_2_CIS: Attagene CIS-FACTORIAL HepG2 Assay for human Activator Protein 2 (AP-2) (AID 2282932). The settings on record: HepG2 AP-2 cis-reporter, Attagene transcription factor profiling; actives raise or lower the signal. An outline of the steps:
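Step one: transient transfection of HepG2 with reporter transcription units. Step two: 24 h chemical exposure. Step three: RNA extraction, RT-PCR, labelled fragment analysis by capillary electrophoresis; DMSO serves as baseline.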

Assay [8] in a line: ATG_BRE_CIS: Attagene CIS-FACTORIAL HepG2 Assay for human Bone Morphogenetic Protein (BMP) Response Element (BRE) (AID 2282933). The settings on record: HepG2 BMP response element reporter, Attagene transcription factor profiling; actives raise or lower the signal. The method in brief:
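After a 24 h chemical treatment, transiently transfected HepG2 cells were lysed for RNA; reporter transcripts were quantified by fluorescent RT-PCR and capillary electrophoresis, normalised to DMSO.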

In assay [9] the target is Retinoic acid receptor alpha (Homo sapiens) (UniProt P10276). Put plainly: ATG_DR5_RAR_CIS: Attagene CIS-FACTORIAL HepG2 Assay for human Retinoic Acid Receptor Alpha (RARE), DR5 submotif (AID 2282934). The settings on record: HepG2 Attagene cis-factorial RARE DR5 reporter, mRNA; actives raise or lower the signal. The method in brief:
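Transient MRTU transfection of HepG2; 24 h compound treatment; TriZol RNA, oligo(dT) RT, PCR, FAM labelling, capillary electrophoresis. Bidirectional fit vs DMSO. Endogenous TF activity at DR5 RARE.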

Assay [10] addresses Transcription factor E2F1 (Homo sapiens) (UniProt Q01094). The experiment in a line: ATG_E2F_CIS: Attagene CIS-FACTORIAL HepG2 Assay for human E2F Transcription Factor 1 (AID 2282935). The note with it: HepG2 Attagene cis-reporter, E2F reporter RNA transcripts; actives raise or lower the signal. An outline of the steps: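 Total RNA from 24 h-treated, reporter-transfected HepG2 cells undergoes DNase I treatment, oligo(dT) reverse transcription, PCR and 6-FAM primer extension before capillary electrophoresis.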

Assay [11] can be described thus: ATG_E_Box_CIS: Attagene CIS-FACTORIAL HepG2 Assay for human Enhancer Box (E-box) (AID 2282936). The settings on record: HepG2 E-box cis-reporter transcription, actives raise or lower the signal. An outline of the steps: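 DMSO served as negative control and baseline for bidirectional fitting. Human hepatoma HepG2 cells, transiently transfected with cis-reporter constructs, were dosed 24 h; reporter mRNA read by RT-PCR and capillary electrophoresis.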

Assay [12] is described as follows: ATG_M_61_CIS: Attagene CIS-FACTORIAL HepG2 Assay for M61 Transcription Factor (Internal Marker) (AID 2282937). The note with it: HepG2 Attagene CIS-FACTORIAL M61 internal marker reporter; actives raise or lower the signal. An outline of the steps:
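HepG2 cells transiently transfected with multiplexed cis-promoter reporter units reporting endogenous transcription factor activity, measured 24 h after dosing. Reporter mRNA quantified by RT-PCR and capillary electrophoresis; bidirectional fit against DMSO baseline.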

Assay [13] is described as follows: ATG_EGR_CIS: Attagene CIS-FACTORIAL HepG2 Assay for human Early Growth Response 1 (EGR1) (AID 2282938). The settings on record: HepG2 Attagene CIS-FACTORIAL EGR reporter mRNA; actives raise or lower the signal. An outline of the steps: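 HepG2 cells transiently transfected with cis-element-driven multiplexed reporter units, dosed for 24 h. EGR1-element reporter mRNA quantified by RT-PCR, 6-FAM labelling, HpaI digestion and capillary electrophoresis; bidirectional fit versus DMSO.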

The nature of assay [14]: ATG_M_19_CIS: Attagene CIS-FACTORIAL HepG2 Assay for M19 Transcription Factor (Internal Marker) (AID 2282939). The note with it: HepG2 Attagene CIS-FACTORIAL M19 internal marker reporter; actives raise or lower the signal. The method in brief: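 In this multiplexed cell assay, transiently transfected HepG2 reporter units report endogenous transcription-factor activity; after 24 hours of treatment, labelled reporter cDNA fragments are quantified by capillary electrophoresis and fitted bidirectionally against DMSO.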

Assay [15] is described as follows: ATG_ERE_CIS: Attagene CIS-FACTORIAL HepG2 Assay for Estrogen Response Element (ERE) (AID 2282940). The settings on record: HepG2 ERE cis-reporter, Attagene RNA transcript; actives raise or lower the signal. The method in brief: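 Measuring endogenous transcription factor output, the assay doses transfected HepG2 cells for 24 hours and quantifies reporter transcripts by fluorescent RT-PCR and capillary electrophoresis, with DMSO as baseline.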

Assay [16] can be described thus: ATG_Ets_CIS: Attagene CIS-FACTORIAL HepG2 Assay for human Erythroblast Transformation Specific (ETS) (AID 2282941). The settings on record: HepG2 ETS cis-reporter transcription, actives raise or lower the signal. The method in brief:
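Human HepG2 hepatoma cells were transiently transfected with promoter-driven reporter constructs and treated for 24 hours. Reporter transcripts were quantified by RT-PCR with fluorescent primer extension; bidirectional curve fitting used DMSO as reference.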

The target in assay [17] is Hepatocyte nuclear factor 3-beta (Homo sapiens) (UniProt Q9Y261). The experiment in a line: ATG_FoxA2_CIS: Attagene CIS-FACTORIAL HepG2 Assay for human Forkhead box A2 (FOXA2) (AID 2282942). The settings on record: HepG2 cis-reporter transcription factor activity, 24 h; actives raise or lower the signal. An outline of the steps: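 HepG2 transiently transfected with a multiplexed cis-promoter reporter library read endogenous FOXA2 activity. After 24 h compound exposure, reporter mRNA was quantified by RT-PCR, HpaI digestion and capillary electrophoresis. Bidirectional fit against DMSO.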

Assay [18] in a line: ATG_FoxO_CIS: Attagene CIS-FACTORIAL HepG2 Assay for human Forkhead box O (FoxO) (AID 2282943). The note with it: HepG2 Attagene cis-reporter, FoxO element, mRNA; actives raise or lower the signal. An outline of the steps: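 HepG2, transient MRTU transfection (cis element, endogenous TFs). Dose 24 h. TriZol RNA → oligo(dT) RT → PCR → 6-FAM primer extension → HpaI cut → CE. Gain/loss vs DMSO.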

A short description of assay [19]: ATG_GATA_CIS: Attagene CIS-FACTORIAL HepG2 Assay for human GATA Binding Protein (AID 2282944). The note with it: HepG2 GATA cis-element reporter, Attagene multiplex mRNA; actives raise or lower the signal. An outline of the steps:
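Measures endogenous transcription factor-driven reporter mRNA in HepG2 cells transiently carrying cis-regulated constructs. 24 h dosing; RNA via oligo(dT) reverse transcription, PCR, HpaI digestion, capillary electrophoresis; fitted relative to DMSO.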

The nature of assay [20]: ATG_GLI_CIS: Attagene CIS-FACTORIAL HepG2 Assay for human Zinc Finger Protein GLI1 (AID 2282945). The settings on record: HepG2, Attagene cis-factorial reporter mRNA, GLI element; actives raise or lower the signal. An outline of the steps:
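Bidirectional curve fits relative to DMSO, using reporter mRNA levels from RT-PCR plus capillary electrophoresis. Cells were HepG2 transiently carrying cis-regulated reporter constructs, harvested 24 h after dosing.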

Chain of Transcription factor E2F1 (Homo sapiens) (Q01094 whole entry, looked up): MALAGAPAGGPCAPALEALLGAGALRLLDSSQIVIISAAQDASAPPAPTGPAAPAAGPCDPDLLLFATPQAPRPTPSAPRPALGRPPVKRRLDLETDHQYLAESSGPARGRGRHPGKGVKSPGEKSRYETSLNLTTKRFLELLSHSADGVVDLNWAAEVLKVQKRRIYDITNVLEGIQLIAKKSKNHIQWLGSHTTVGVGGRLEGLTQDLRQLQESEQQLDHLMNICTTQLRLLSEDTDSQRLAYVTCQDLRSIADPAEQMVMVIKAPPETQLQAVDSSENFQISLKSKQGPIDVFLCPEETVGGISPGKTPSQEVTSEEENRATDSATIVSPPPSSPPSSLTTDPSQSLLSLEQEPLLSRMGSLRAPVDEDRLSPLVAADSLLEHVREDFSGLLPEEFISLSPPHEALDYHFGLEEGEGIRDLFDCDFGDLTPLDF
Chain of Aryl hydrocarbon receptor (Homo sapiens) (P35869 whole entry, looked up): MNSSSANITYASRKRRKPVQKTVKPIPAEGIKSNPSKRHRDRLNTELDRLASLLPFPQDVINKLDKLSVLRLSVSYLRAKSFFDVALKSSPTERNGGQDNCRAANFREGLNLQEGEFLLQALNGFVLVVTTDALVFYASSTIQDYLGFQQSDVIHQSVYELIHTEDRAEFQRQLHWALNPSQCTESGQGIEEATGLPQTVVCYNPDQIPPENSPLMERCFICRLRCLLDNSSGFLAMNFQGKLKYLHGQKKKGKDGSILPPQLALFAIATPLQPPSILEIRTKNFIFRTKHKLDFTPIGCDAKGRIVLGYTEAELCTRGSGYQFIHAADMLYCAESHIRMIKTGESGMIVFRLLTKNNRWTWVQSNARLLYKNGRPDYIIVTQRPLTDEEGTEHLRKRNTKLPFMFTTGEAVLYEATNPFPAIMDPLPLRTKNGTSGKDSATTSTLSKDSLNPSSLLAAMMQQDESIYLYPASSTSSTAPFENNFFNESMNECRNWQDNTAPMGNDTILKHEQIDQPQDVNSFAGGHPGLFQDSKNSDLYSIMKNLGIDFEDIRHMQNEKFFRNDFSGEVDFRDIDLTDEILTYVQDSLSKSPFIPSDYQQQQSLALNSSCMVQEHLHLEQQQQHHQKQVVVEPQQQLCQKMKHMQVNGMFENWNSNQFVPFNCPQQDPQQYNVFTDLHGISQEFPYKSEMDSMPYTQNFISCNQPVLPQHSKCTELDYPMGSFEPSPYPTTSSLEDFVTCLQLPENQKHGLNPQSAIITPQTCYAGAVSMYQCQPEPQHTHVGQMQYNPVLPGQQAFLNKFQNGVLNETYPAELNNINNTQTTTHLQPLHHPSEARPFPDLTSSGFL
Chain of Retinoic acid receptor alpha (Homo sapiens) (P10276 whole entry, looked up): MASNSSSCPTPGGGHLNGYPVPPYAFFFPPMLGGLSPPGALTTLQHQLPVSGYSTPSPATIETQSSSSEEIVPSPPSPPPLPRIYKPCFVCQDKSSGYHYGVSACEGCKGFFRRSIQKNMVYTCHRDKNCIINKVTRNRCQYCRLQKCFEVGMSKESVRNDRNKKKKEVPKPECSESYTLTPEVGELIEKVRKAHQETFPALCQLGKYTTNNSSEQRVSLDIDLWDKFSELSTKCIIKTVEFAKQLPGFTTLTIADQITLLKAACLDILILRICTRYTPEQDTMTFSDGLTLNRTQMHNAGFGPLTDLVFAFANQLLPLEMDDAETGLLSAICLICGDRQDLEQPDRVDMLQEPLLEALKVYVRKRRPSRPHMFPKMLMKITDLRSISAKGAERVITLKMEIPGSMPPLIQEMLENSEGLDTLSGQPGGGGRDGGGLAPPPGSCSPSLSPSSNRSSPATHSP
Chain of Hepatocyte nuclear factor 3-beta (Homo sapiens) (Q9Y261 whole entry, looked up): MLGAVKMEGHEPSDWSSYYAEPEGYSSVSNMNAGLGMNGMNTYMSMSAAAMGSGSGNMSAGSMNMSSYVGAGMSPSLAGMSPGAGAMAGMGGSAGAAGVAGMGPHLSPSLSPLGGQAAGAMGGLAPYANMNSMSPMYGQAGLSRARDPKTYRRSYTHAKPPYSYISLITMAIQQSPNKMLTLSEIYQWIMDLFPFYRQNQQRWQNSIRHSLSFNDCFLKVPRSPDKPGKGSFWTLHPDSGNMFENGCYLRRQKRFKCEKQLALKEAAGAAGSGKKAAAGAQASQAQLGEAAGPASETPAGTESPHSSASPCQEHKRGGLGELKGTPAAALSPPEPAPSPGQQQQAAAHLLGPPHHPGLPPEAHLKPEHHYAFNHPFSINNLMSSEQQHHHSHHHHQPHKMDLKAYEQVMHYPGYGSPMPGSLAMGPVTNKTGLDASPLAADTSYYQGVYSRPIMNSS
Chain of CCAAT/enhancer-binding protein beta (Homo sapiens) (P17676 whole entry, looked up): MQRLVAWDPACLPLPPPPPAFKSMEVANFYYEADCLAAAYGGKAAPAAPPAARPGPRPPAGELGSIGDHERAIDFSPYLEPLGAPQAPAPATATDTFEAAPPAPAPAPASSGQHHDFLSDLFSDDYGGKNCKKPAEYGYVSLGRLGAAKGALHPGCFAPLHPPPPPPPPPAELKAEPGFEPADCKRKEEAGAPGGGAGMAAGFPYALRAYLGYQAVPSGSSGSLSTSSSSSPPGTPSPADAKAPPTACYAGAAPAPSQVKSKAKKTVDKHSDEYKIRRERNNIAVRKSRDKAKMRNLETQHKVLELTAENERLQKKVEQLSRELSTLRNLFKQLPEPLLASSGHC

Consider `ClC1=C(Cl)C2(Cl)C3C(Cl)C=CC3C1(Cl)C2(Cl)Cl` (stereo unspecified), for which the molecule was classed as inactive in [1], in assay [2], in assay [5], in [7], in assay [8] and in [9]. In addition, the result in assay [10], in [11], in assay [12], in assay [14], in assay [16] and in [17] was inactive. Moreover, the result in [18], in assay [19] and in [20] was inactive. Further, the AC50 (commonly the concentration giving half of the maximal activity seen) in [3] is 100 µM (active); in [4], 40.1 µM (active); in assay [6] it was 154 µM (active); in assay [13], 132 µM (active); in [15] it was 24.4 µM (active).

As to `Oc1ccccc1Cl`, the molecule was called inactive in assay [1], in [2], in assay [3], in [4], in [5] and in [6]. The result in assay [7], in [8], in assay [11], in assay [12], in assay [13] and in assay [14] was inactive. Also, the result in assay [16], in assay [17], in assay [18], in assay [19] and in assay [20] was inactive.

`C[N+](C)(C)CC1CO1` (stereo unspecified): the outcome in assay [1], in [2], in [3], in assay [5], in [6] and in assay [7] was inactive. For the same molecule, the call in [8], in assay [9], in assay [10], in [11], in assay [12] and in assay [13] was inactive. The result in [15], in assay [16], in assay [17], in assay [18], in assay [19] and in assay [20] was inactive.

For `c1ccc(NNc2ccccc2)cc1`, the molecule was called inactive in assay [1], in assay [2], in assay [3], in assay [6], in assay [7] and in [8]. Further, the molecule was classed as inactive in assay [9], in assay [11], in assay [12], in [13], in [16] and in assay [17]. Further, the call in assay [18], in assay [19] and in [20] was inactive. The concentration at half-maximal activity (AC50) in [4] was 100 µM (active).

With `O=Cc1ccco1`, the molecule was called inactive in [1], in [2], in [3], in assay [5], in assay [6] and in [7]. Besides, the molecule was called inactive in assay [8], in assay [9], in assay [10], in [11], in assay [12] and in assay [13]. The call in assay [14], in assay [16], in assay [17], in assay [18], in assay [19] and in assay [20] was inactive.

As for `CC(C)(OOC(C)(C)c1ccccc1)c1ccccc1`, the half-maximal activity concentration (AC50) is 57.4 µM (active) in assay [1]; 59.3 µM (active) in [2]; 48.7 µM (active) in assay [3]; 57.5 µM (active) in assay [6]; 48.5 µM (active) in assay [8]; 61.9 µM (active) in [13]. Also, the AC50 in assay [16] was 100 µM (active); in [20], 59.1 µM (active). In addition, the molecule was classed as inactive in assay [5], in [7], in [9], in [10], in assay [11] and in [12]. Moreover, the molecule was called inactive in [14], in assay [17], in assay [18] and in [19].

As to `Clc1ccccc1Cl`, the molecule was called inactive in assay [1], in [2], in assay [3], in assay [4], in assay [5] and in [6]. Besides, the result in assay [7], in assay [8], in assay [9], in assay [10], in assay [11] and in assay [12] was inactive. In addition, the outcome in assay [13], in assay [14], in [16], in assay [17], in [18] and in assay [19] was inactive. Also, the call in assay [20] was inactive.
